Results published in PubChem BioAssay AID2360 (The Scripps Research Institute Molecular Screening Center, 2010).
The whole screen tested about 1,900 compounds, of which about 85 (4%) were called active. Not all results are given here. Unmarked numbers belong to inactive results.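 How the source made its calls: active means mean PP5 inhibition over triplicate wells above about 9.5% taken from the earlier PP1 screen (limit read from the data); inactive means the rest.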

Molecular target: Serine/threonine-protein phosphatase 5 (Homo sapiens) (UniProt P53041)
Experiment: PP5 phosphatase inhibition by PP1 hits, confirmation, counter-screen for PP1 inhibitor project, biochemical, fluorescence, triplicate (AID 2360)
Details: purified PP5c, OMFP fluorescence; at 6.7 µM; hits give high values

Sequence of Serine/threonine-protein phosphatase 5 (Homo sapiens) (P53041 whole entry, looked up): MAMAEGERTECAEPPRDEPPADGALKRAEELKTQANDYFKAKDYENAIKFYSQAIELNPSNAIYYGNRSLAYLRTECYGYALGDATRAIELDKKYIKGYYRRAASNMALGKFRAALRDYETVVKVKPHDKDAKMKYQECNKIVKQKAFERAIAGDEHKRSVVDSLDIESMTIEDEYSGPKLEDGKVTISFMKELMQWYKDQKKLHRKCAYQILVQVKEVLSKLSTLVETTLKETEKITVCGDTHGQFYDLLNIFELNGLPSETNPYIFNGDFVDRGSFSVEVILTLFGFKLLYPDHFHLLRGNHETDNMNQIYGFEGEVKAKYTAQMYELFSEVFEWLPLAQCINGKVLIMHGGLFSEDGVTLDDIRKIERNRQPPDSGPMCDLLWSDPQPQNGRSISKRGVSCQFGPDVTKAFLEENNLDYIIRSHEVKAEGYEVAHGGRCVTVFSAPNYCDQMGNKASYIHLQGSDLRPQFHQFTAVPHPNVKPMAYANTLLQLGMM

| SMILES | inhibition |
| --- | --- |
| Cc1ccc(S(=O)(=O)N2[C@@H](c3cccc(Cl)c3)C(C(=O)O)=CC[C@H]2c2ccc(Cl)c(Cl)c2)cc1 | 2.51% |
| C#CCOCCOCCOCCNc1nc(N2CCN(C(=O)CCCCCCCCCCNC(=O)[C@H]([C@@H](C)CC)n3cc(CCCCN=C(N)N)nn3)CC2)nc(N2CCN(C(=O)CCCCCCCCCCNC(=O)[C@H](CO)n3cc(CCCSC)nn3)CC2)n1 | 4.44% |
| Cc1ccccc1S(=O)(=O)N1[C@@H](c2cccc(Cl)c2)C(C(=O)O)=CC[C@H]1c1ccc(Cl)cc1 | 1.77% |
| Oc1c(Cl)cc(Cl)c(Cl)c1Cc1c(O)c(Cl)cc(Cl)c1Cl | -0.37% |
| Cc1ccc(-c2nn(-c3ccccc3)cc2/C=C2\SC(=S)N(CCCCCC(=O)O)C2=O)o1 | 1.44% |
| O=C(Nc1ccc(S(=O)(=O)Nc2nccs2)cc1)c1cc(-c2ccncc2)nc2ccccc12 | 0.33% |
| O=C1c2cccc(OCC(=O)N3N=C(c4cccs4)CC3c3ccc(F)cc3)c2CCN1Cc1ccccc1 (stereo unspecified) | -2.07% |
| Cc1ccc(NS(=O)(=O)c2ccc(N/N=C/c3ccccc3OCC(=O)O)c([N+](=O)[O-])c2)c(C)c1 | 3.83% |
| Cc1ccc(N2C(=O)C3N=NN(CC(=O)N4N=C(c5cccc6ccccc56)CC4c4ccccc4)C3C2=O)cc1 (stereo unspecified) | -0.1% |
| Cc1cccc(OCC(O)Cn2c(=N)n(CCN3CCOCC3)c3ccccc32)c1 (stereo unspecified) | 0.64% |
| CC(C)(C)Nc1nc(-c2ccccn2)nc2ccccc12 | -4.55% |
| Cc1nc2c(C(=O)NCc3ccc4c(c3)OCO4)c[nH]n2c(=O)c1Cc1ccccc1F | 0.13% |
| C=CCN(CC=C)S(=O)(=O)c1ccc(C(=O)Nc2nc3c(s2)CCc2ccccc2-3)cc1 | -1.58% |
| COc1ccc(-c2nn(-c3ccccc3)cc2/C=C2/SC(=S)N(CCCC(=O)O)C2=O)c(C)c1 | -0.32% |
| C#CCOCCOCCOCCNc1nc(N2CCN(C(=O)CCCCCCCCCCNC(=O)Cn3cc(CCCCCN)nn3)CC2)nc(N2CCN(C(=O)CCCCCCCCCCNC(=O)[C@H](CO)n3cc(CCCSC)nn3)CC2)n1 | 0.18% |
| Cc1cc(-c2csc(N)n2)c(C)n1-c1ccccc1 | -5.26% |
| Cc1ccc(NC(=O)COc2ccc(/C=C3/NC(=O)NC3=O)cc2)cc1 | -6.15% |
| Clc1ccc2c(c1)C1=C(C(c3ccncc3)O2)C(c2ccc(Br)cc2)n2ncnc2N1 (stereo unspecified) | 2.48% |
| CSc1ccc(/C=N\NC(=O)COc2ccc(Cl)cc2Br)cc1 | -2.43% |
| Cc1nc(/N=C(\N)NC(=O)NC2CCCCC2)nc2ccccc12 | -1.97% |
| COC(=O)Cc1cc(=O)n(-c2nc3ccccc3s2)[nH]1 | 0.87% |
| CCNS(=O)(=O)c1ccc(NC(=O)Nc2cccc(C(F)(F)F)c2)cc1 | 7.24% |
| O=[N+]([O-])/C=C/c1ccc2c(ccn2Cc2ccccc2)c1 | -1.11% |
| COCCN(CCOC)S(=O)(=O)c1ccc(C(=O)Nc2nc3c(s2)CCc2ccccc2-3)cc1 | -4.16% |
| COc1ccc(NC(=O)C2C3CCC(O3)C2C(=O)O)cc1OC (stereo unspecified) | 39.5% (active) |
| COc1ccccc1/C=N\Nc1cc(C)nc(-n2nc(C)cc2C)n1 | -0.35% |

| SMILES | inhibition |
| --- | --- |
| C=CCn1c(=NC(=O)c2ccc(S(=O)(=O)N3CCCC3)cc2)sc2cc(NC(C)=O)ccc21 | -0.04% |
| NC(N)=N/N=C/c1ccc(OCc2ccc(Cl)cc2Cl)cc1 | -2.25% |
| Clc1ccc(-n2nnnc2-c2cnc(-c3ccccn3)nc2-c2cccs2)cc1 | -0.17% |
| CCOc1ccc(NC(=O)c2ccc(NC(=O)COC(=O)c3ccc(NC(=O)CC#N)cc3)cc2)cc1 | -3.12% |
| Cc1cc(Nc2ccccc2)n(C(=O)c2ccc(N)cc2)n1 | 3.89% |
| COCCCNC(=O)C1CC(=O)N(c2ccc(C)cc2)C1 (stereo unspecified) | -1.02% |
| C/C(CC(O)(/C=N/O)c1ccccc1)=N\O (stereo unspecified) | -4.09% |
| Cc1ccc2cc(CCNC(=O)c3c(-c4ccccc4Cl)noc3C)c(=O)[nH]c2c1 | -2.45% |
| Cc1ccc(CSCC2Nc3ccc(C(=O)N4CCN(c5ccc(F)cc5)CC4)cc3NC2=O)cc1 (stereo unspecified) | -0.12% |
| COc1ccc(C2C(C(C)=O)=C(O)C(=O)N2CCc2c[nH]c3ccccc23)cc1 (stereo unspecified) | 1.2% |
| Cc1cc(N2C(=O)C(O)=C(C(=O)c3ccc(C)o3)C2c2ccc(OCc3ccccc3)cc2)no1 (stereo unspecified) | -0.28% |
| CCOc1ccc(/C=C/C(=O)OCC(=O)c2ccccc2OC)cc1OC | -0.62% |
| OCCCN1c2ccccc2Nc2nnc(-c3ccccc3)cc21 | 4.57% |
| O=C(N=C1SC2CS(=O)(=O)CC2N1c1cc(Cl)ccc1Cl)C1CC1 (stereo unspecified) | -3.78% |
| Cc1ccc(Cn2nnc3c(=O)[nH]c(C4CCN(S(=O)(=O)/C=C/c5ccccc5)CC4)nc32)cc1 | 2.46% |
| O=C(Nc1nc(-c2ccco2)c(-c2ccco2)s1)c1ccco1 | 0.46% |
| C#CCOCCOCCOCCNc1nc(N2CCN(C(=O)CCCCCCCCCCNC(=O)[C@H](CCCCN)n3cc(C)nn3)CC2)nc(N2CCN(C(=O)CCCCCCCCCCNC(=O)[C@H](CO)n3cc(CCCSC)nn3)CC2)n1 | -2.42% |
| COc1cccc(/C=N/NC(=O)c2[nH]nc3c2CCc2ccccc2-3)c1O | -2.54% |
| COc1ccc(-c2nn(-c3ccccc3)cc2/C=C\C(=O)Nc2ccc(C(=O)O)cc2)cc1 | 5.85% |
| COc1cc(C2C(C(=O)c3ccc(C)o3)=C(O)C(=O)N2CCc2ccccc2)ccc1O (stereo unspecified) | 1.74% |
| Cc1ccc(Nc2nc(CSc3nnnn3-c3ccccc3)cc(=O)[nH]2)cc1 | -0.66% |
| C/C(=N\c1nc2ccccc2n1C)c1cc(Cl)ccc1O | -5.58% |
| CC(=O)c1ccc(N2CCN(S(=O)(=O)c3ccc4c(c3)CC(=O)N4C)CC2)cc1 | 2.4% |
| CCCCCCCCCCOC(=O)Cn1c(COc2ccc(C)cc2)[n+](C)c2ccccc21 | 1.37% |
| N#Cc1c(-c2ccccc2)nc(SCc2cccc(C(F)(F)F)c2)[nH]c1=O | -1.06% |
